This is part of a sample that, as a whole, favours compounds with a hit. Of some 79,000 tested, about 15% had one in any assay. Values without a mark were called inactive. Active and inactive are the calls of the source. Cut-off read from the data, not from the text of the source: active = growth inhibition above about 70%; inactive = the rest.
Key:
[1] = NCI Yeast Anticancer Drug Screen. Data for the rad50 strain (AID 155);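 note: 0% = growth of vehicle-only cultures of the same strain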; conditions: S. cerevisiae rad50 strain growth inhibition, stronger effect = higher value
Summary of the method: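 A DNA repair-deficient yeast mutant serves as the test organism; compound-induced growth inhibition is calculated against vehicle-treated cells.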

[2] = NCI Yeast Anticancer Drug Screen. Data for the mec2-1 strain (AID 157); conditions: S. cerevisiae mec2-1 strain, stronger effect = higher value
Summary of the method: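 Each compound was tested on mec2-1 yeast, a strain altered in DNA damage repair or cell cycle control. Growth inhibition is reported relative to vehicle.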

[3] = NCI Yeast Anticancer Drug Screen. Data for the sgs1 mgt1 strain (AID 161);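 note: 0% = growth of cultures given vehicle only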; conditions: S. cerevisiae sgs1 mgt1 strain, stronger effect = higher value
Summary of the method: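 Read-out: growth inhibition vs vehicle controls. Cells: mutant yeast strain deficient in DNA damage repair.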

[4] = NCI Yeast Anticancer Drug Screen. Data for the cln2 rad14 strain (AID 165);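 note: 0% = growth equal to vehicle treated cultures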; conditions: S. cerevisiae cln2 rad14 strain, stronger effect = higher value
Summary of the method: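 Test compounds were added to cln2 rad14 yeast cultures; inhibition of growth was then determined by comparison with vehicle treatment.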

[5] = NCI Yeast Anticancer Drug Screen. Data for the bub3 strain (AID 167); conditions: S. cerevisiae bub3 mutant strain, stronger effect = higher value
Summary of the method: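 Inhibition values come from growth of compound-treated mutant yeast normalised to vehicle-treated controls.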

[6] = NCI Yeast Anticancer Drug Screen. Data for the mlh1 rad18 strain (AID 175); conditions: S. cerevisiae mlh1 rad18 strain growth inhibition, stronger effect = higher value
Summary of the method: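 Inhibition values reflect reduced growth of mutant yeast versus vehicle-treated controls following compound exposure; the mutations affect DNA damage repair.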

[7] = at 5.0 µM (retest, dose inferred, filed as 0.5)
[8] = at 50.0 µM (retest, dose inferred, filed as 5.0)

Compound | growth inhibition [1, 7] | growth inhibition [1, 8] | growth inhibition ([1]; at 50.0 µM) | growth inhibition [2, 7] | growth inhibition [2, 8] | growth inhibition ([2]; at 50.0 µM) | growth inhibition [3, 7] [%] | growth inhibition [3, 8] | growth inhibition ([3]; at 50.0 µM) | growth inhibition [4, 7] | growth inhibition [4, 8] | growth inhibition ([4]; at 50.0 µM) | growth inhibition [5, 7] [%] | growth inhibition [5, 8] | growth inhibition ([5]; at 50.0 µM) | growth inhibition [6, 7] | growth inhibition [6, 8] | growth inhibition ([6]; at 50.0 µM)
C[n+]1c(/C=C\c2ccccc2)sc2ccccc21 | 23% | 89% (active) | 82.8% (active) | 21% | 90% (active) | 82.3% (active) | 33 | 93% (active) | 88.7% (active) | 19% | 83% (active) | 74.8% (active) | 7 | 86% (active) | 76.9% (active) | 15% | 81% (active) | 87% (active)
CCCCCCCCCCCCn1cnc2ncnc(Cl)c21 | 6% | 48% | 98.2% (active) | 7% | 54% | 99% (active) | 11 | 68% | 98.7% (active) | 2% | 28% | 98.4% (active) | -4 | 41% | 98.8% (active) | 6% | 63% | 98.6% (active)
C[N+](C)(C)CCN(Cc1cccs1)c1ccccn1 | -2% | -9% | 20.2% | 8% | -16% | 29.9% | 2 | -20% | -37.8% | -27% | -111% | 72.2% (active) | -4 | -10% | -4.2% | -3% | -13% | -2.15%
CCOC(=O)C(=CCC1NCCc2c1[nH]c1ccccc21)C(=O)OCC (stereo not given) | 23% | 93% (active) | 91.2% (active) | 29% | 97% (active) | 91.7% (active) | 29 | 63% | 93.5% (active) | 28% | 59% | 92.2% (active) | 30 | 98% (active) | 92.4% (active) | 41% | 97% (active) | 91.6% (active)
CCCCCCCCCCCCNCCNCCN | 99% (active) | 95% (active) | 86.7% (active) | 99% (active) | 100% (active) | 89.7% (active) | 25 | 96% (active) | 91% (active) | 84% (active) | 97% (active) | 85.6% (active) | 61 | 96% (active) | 89% (active) | 100% (active) | 100% (active) | 86.6% (active)
COc1ccc(N=NC(C(=O)c2ccccc2)C(=O)c2ccccc2)cc1 | 29% | 96% (active) | 92.3% (active) | -1% | 94% (active) | 93.2% (active) | 20 | 94% (active) | 92.4% (active) | 6% | 95% (active) | 88.7% (active) | -3 | 97% (active) | 91.2% (active) | -18% | 97% (active) | 91.2% (active)
CS(=O)(=O)OC1C(O)C(n2cnc3c(N)ncnc32)C(O)C(OS(C)(=O)=O)C1OS(C)(=O)=O (stereo not given) | 0% | -2% | 0.05% | 1% | -3% | 57.5% | -2 | -1% | 3.8% | -1% | 0% | -7.9% | -1 | -2% | 40% | -1% | -1% | 18.4%
CN1C/C(=C\c2ccccc2)C(=O)C(c2ccccc2)C1 (stereo not given) | -1% | 94% (active) | 1.9% | 0% | 95% (active) | 19.9% | 0 | 96% (active) | 28.8% | 1% | 94% (active) | -20.6% | -7 | 95% (active) | 77.2% (active) | -1% | 95% (active) | 31.4%
COc1ccc(NC(=O)CCC(=O)C(C)C(=O)c2ccccc2)cc1 (stereo not given) | 0% | -1% | 59.8% | -1% | 3% | 16.2% | 14 | 0% | 26.8% | -1% | 10% | 49.2% | 0 | 21% | 21.6% | -2% | 6% | 24.3%
CC1CCCC(C)C1=O (stereo not given) | 4% | 3% | 8.7% | -4% | 0% | -12.2% | -7 | 3% | -13.4% | 3% | 7% | 13.8% | 5 | 10% | 3% | 2% | 3% | -4.35%

From PubChem BioAssay (NCI)
